ChEMBL document CHEMBL1157539, “Thousands of chemical starting points for antimalarial lead identification” (Nature, 2010)

tested on: HepG2; assay: GSK_TCMDC: Percent inhibition of human HepG2 cell line. Test compounds present at 10uM.; type: functional

Row | SMILES | Inhibition [%]
1 | CN1CCN(CCCN(Cc2cccc(-c3ccc(CNC4CCCC4)cc3)c2)C(=O)CCC2CCCC2)CC1.O=C(O)C(F)(F)F | 16
2 | O=C(Nc1cccc(OCc2ccccc2)c1)c1ccc(CN2CCC(Cc3ccccc3)CC2)cc1 | 41
3 | CC(C)(C)c1ccc(CNC(=O)/C=C/c2ccc(CNC3CCNCC3)cc2)cc1 | 6
